According to the supplement of paper PMC11732987, “Enantioselective OTUD7B fragment discovery through chemoproteomics screening and high-throughput optimisation” (Communications Chemistry, 2025):

Columns and labels:
Experiment in all cases: log2 ratio of Biotin-Ahx-Ub-VS probe labelling (fragment/DMSO); higher = less target engagement (more negative = stronger competition), active = hit call of the paper (q ≤ 0.05, log2 ratio ≤ -1)
Conditions in all cases: compound concentration: 200 uM; treatment time: 3 h
USP34 = USP34 (UniProt Q70CQ2)
Sequence of USP34 (Q70CQ2 whole entry, the tested form may be a part): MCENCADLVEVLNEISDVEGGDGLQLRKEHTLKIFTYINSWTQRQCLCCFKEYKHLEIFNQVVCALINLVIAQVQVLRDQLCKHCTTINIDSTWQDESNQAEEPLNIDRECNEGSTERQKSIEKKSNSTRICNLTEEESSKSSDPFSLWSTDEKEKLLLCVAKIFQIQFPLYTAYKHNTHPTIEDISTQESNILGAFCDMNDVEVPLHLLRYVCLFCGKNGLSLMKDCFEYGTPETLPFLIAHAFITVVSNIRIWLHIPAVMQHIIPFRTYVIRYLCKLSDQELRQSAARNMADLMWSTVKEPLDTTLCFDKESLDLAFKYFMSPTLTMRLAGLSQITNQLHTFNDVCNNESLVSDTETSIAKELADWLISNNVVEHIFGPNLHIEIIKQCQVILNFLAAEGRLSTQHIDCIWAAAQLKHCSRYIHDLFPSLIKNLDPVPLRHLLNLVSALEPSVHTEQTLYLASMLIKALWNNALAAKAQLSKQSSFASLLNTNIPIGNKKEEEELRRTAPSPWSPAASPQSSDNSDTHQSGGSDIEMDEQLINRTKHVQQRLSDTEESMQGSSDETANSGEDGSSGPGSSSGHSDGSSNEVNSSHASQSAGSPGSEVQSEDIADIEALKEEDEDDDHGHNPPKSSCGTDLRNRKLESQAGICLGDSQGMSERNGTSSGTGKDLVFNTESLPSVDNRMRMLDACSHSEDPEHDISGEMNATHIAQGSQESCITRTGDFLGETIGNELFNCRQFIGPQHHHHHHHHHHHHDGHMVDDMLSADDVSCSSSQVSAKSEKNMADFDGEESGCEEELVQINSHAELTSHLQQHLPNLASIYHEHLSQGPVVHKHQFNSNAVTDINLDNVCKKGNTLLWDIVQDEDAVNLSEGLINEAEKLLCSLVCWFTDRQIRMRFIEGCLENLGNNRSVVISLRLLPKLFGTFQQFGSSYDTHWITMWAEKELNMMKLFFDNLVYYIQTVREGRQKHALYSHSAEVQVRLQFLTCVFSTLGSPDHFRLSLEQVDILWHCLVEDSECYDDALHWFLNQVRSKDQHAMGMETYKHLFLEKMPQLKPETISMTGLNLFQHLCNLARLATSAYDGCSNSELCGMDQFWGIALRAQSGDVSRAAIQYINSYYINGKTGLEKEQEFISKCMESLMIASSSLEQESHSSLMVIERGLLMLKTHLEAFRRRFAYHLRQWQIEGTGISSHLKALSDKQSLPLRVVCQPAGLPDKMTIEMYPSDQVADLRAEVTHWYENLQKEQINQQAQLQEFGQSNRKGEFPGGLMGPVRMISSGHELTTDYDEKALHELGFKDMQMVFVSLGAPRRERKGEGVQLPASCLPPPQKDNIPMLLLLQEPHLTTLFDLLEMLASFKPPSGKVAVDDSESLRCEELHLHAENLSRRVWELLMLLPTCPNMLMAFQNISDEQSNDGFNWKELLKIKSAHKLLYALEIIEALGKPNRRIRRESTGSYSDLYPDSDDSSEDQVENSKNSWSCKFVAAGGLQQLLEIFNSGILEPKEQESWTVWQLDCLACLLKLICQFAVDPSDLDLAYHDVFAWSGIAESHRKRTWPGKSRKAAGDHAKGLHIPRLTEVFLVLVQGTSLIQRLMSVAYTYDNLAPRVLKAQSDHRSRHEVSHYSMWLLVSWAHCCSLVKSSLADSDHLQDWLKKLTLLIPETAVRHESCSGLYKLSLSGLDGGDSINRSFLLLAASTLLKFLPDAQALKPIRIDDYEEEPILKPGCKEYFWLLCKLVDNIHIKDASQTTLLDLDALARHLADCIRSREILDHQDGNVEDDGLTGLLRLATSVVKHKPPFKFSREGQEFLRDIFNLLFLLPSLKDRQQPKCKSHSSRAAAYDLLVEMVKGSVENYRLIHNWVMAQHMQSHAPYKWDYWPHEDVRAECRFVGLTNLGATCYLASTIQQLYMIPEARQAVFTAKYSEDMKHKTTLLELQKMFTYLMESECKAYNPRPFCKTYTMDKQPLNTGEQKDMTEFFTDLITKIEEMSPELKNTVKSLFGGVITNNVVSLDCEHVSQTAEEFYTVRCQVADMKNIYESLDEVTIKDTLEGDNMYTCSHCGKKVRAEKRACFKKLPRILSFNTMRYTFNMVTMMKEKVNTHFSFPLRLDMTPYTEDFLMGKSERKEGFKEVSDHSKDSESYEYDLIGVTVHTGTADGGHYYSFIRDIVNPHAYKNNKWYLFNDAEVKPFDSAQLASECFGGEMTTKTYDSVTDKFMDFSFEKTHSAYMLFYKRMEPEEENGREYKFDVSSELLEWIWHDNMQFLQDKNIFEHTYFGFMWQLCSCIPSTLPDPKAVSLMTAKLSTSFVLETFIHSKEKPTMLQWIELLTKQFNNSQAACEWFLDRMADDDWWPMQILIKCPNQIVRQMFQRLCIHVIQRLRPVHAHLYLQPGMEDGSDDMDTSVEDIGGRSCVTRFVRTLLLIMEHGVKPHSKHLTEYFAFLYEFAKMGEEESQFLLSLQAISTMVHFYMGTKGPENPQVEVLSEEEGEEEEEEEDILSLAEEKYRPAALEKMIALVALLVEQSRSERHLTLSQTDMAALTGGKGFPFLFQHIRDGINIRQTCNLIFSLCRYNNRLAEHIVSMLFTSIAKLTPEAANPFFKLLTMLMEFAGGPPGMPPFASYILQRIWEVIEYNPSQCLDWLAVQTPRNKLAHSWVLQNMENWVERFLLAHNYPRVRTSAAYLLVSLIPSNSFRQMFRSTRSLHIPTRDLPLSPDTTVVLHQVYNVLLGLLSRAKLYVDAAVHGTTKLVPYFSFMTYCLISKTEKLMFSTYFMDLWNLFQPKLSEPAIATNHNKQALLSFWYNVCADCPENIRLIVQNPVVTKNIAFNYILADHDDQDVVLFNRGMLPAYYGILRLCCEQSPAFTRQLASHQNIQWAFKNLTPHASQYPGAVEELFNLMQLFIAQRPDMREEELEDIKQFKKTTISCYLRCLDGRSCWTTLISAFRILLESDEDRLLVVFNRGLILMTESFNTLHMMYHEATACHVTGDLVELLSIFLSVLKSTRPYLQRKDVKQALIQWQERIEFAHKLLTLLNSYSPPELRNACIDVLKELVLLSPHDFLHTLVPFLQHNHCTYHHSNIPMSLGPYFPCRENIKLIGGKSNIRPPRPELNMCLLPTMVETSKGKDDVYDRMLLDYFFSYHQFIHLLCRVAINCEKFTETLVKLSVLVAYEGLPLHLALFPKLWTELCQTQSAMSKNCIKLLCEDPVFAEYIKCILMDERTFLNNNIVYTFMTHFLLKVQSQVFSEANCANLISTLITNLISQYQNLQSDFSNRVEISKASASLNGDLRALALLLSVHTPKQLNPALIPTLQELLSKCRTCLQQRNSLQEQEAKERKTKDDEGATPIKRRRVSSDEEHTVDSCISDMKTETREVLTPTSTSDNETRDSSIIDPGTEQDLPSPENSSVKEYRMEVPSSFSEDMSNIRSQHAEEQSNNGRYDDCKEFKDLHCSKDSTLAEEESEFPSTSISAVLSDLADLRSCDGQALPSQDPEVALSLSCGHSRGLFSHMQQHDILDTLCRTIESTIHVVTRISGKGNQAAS
In short: (§1)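 HEK293T lysate in Tris/CHAPS/IGEPAL buffer with protease inhibitors (495 µg per sample) was given fragment at 200 µM or vehicle for 3 h, in triplicate. It then received Biotin-Ahx-Ub-VS at 0.5 µM final for 1 h. Labelled DUBs were NeutrAvidin-enriched, digested with LysC and trypsin, and run by diaPASEF LC-MS/MS. Values are average log2 fragment/vehicle ratios by unpaired t-test on global-median-normalised Spectronaut quantities of proteins with ≥2 unique peptides.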

USP36 = molecular target: T1, USP36 (UniProt Q9P275)
T1 sequence (whole entry): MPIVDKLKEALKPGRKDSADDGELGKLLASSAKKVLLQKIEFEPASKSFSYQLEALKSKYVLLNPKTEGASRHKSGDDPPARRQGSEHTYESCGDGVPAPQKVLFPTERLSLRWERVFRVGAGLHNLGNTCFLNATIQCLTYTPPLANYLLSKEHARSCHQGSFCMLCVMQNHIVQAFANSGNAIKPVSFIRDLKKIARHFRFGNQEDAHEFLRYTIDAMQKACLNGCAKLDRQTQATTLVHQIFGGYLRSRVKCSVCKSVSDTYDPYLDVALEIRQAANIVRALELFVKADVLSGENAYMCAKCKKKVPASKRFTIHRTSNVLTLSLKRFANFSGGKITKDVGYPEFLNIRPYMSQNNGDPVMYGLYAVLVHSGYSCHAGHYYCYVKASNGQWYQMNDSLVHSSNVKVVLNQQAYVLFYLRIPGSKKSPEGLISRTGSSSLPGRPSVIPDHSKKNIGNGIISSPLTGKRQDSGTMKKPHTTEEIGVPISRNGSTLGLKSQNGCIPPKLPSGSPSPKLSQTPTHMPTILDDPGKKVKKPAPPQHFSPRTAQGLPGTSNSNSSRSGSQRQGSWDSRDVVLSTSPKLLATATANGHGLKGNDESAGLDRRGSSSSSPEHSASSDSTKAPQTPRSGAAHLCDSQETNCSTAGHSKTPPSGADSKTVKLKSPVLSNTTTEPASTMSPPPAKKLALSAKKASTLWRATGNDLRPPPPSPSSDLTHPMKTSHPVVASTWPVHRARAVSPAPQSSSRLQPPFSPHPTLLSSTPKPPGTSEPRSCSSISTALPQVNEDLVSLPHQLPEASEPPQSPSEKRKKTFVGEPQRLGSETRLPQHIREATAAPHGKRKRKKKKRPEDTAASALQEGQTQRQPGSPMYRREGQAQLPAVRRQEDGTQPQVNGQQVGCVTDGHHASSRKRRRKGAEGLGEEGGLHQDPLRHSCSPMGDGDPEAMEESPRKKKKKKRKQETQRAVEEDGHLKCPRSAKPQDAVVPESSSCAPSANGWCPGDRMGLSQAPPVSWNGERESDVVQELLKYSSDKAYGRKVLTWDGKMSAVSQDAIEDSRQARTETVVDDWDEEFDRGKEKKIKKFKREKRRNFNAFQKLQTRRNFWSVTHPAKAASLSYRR
In short: as §1

USP38 = molecular target: T2, USP38 (UniProt Q8NB14)
T2 sequence (whole entry): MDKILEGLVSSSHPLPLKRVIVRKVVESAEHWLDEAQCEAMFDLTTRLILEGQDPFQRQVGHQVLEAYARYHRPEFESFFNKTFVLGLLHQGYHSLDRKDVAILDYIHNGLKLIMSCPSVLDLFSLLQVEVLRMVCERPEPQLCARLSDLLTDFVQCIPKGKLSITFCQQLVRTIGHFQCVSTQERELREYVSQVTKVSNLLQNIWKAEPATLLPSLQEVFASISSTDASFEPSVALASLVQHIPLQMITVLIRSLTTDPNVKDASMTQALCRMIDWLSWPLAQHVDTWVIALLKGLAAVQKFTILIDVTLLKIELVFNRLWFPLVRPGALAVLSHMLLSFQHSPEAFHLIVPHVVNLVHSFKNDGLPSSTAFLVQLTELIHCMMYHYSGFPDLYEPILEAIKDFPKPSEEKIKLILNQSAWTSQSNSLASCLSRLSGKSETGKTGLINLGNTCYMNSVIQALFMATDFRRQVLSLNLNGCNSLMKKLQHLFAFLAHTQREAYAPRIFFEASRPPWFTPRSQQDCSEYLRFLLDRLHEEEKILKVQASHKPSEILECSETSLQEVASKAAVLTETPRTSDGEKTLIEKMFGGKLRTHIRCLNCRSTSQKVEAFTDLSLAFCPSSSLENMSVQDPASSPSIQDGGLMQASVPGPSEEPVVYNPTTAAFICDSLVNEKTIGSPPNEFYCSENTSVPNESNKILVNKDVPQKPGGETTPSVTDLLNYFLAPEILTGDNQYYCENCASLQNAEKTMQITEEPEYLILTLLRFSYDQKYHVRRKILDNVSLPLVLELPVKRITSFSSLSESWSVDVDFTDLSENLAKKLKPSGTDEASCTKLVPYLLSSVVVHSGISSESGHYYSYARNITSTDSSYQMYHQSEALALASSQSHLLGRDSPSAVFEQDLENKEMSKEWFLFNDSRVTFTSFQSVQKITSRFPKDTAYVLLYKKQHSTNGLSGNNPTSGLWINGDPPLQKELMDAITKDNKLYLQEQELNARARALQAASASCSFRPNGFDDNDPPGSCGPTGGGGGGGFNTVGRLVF
In short: as §1

USP39 = molecular target: T3, USP39 (UniProt Q53GS9)
T3 sequence (whole entry): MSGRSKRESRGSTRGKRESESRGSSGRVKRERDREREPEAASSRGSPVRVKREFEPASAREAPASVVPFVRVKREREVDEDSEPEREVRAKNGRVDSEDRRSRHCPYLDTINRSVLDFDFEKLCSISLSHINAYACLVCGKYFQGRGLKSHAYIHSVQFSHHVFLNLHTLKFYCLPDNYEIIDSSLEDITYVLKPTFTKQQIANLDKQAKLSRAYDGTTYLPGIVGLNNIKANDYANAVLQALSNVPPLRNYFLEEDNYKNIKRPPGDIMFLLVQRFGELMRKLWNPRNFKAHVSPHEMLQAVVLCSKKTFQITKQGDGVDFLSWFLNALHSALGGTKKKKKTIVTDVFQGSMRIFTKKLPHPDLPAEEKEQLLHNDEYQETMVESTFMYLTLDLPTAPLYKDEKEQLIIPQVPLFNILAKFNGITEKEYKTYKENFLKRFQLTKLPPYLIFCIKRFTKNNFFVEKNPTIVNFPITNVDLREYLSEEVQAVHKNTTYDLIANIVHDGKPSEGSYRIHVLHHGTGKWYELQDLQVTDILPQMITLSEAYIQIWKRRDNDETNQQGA
In short: as §1

USP4 = molecular target: T4, USP4 (UniProt Q13107)
T4 sequence (whole entry): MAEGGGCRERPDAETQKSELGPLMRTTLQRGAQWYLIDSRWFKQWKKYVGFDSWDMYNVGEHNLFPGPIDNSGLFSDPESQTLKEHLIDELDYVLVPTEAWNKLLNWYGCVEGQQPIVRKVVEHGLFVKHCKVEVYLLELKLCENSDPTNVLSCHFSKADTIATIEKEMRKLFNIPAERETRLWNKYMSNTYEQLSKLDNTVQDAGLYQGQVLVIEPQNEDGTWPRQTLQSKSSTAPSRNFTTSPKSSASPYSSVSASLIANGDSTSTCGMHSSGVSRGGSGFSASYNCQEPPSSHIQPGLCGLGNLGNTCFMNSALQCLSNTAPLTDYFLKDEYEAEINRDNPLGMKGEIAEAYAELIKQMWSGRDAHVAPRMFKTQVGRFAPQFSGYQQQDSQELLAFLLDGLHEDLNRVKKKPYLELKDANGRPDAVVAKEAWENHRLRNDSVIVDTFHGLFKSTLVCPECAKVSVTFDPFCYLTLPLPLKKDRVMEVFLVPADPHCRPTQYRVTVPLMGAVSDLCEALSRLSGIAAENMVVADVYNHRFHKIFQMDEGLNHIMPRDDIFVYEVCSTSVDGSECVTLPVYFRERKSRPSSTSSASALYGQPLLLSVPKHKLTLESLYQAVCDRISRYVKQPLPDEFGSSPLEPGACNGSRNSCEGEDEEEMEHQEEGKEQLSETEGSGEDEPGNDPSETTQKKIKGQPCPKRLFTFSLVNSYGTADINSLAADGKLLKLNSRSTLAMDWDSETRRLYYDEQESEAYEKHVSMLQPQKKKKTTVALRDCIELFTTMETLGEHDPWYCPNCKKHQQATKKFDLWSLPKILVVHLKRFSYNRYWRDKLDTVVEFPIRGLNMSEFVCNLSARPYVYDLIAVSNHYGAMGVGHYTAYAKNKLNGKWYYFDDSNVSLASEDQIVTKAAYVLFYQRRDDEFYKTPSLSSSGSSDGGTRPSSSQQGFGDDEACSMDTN
In short: as §1

Measured: log2 ratio of Biotin-Ahx-Ub-VS probe labelling

CNC(=O)C1CCN(C(=O)CCl)CC1
inactive: USP34 -0.0658 | USP36 -0.083 | USP38 0.119 | USP39 0.229 | USP4 -0.146
